Common to all, as to design: scale not given: direction of the effect not stated beside the values
For experiment [1], the target named is Protein translocase subunit SecA (Escherichia coli (strain K12)) (UniProt P10408). The experiment is described as follows: Assay to Identify E. coli SecA ATPase Inhibitors. The class given is functional. Particulars: 30 µM.
Experiment [2] concerns the target T1, Ubiquitin-activating enzyme e1, putative (Leishmania donovani (strain BPK282A1)) (UniProt E9BSI1).
T1 sequence (whole entry): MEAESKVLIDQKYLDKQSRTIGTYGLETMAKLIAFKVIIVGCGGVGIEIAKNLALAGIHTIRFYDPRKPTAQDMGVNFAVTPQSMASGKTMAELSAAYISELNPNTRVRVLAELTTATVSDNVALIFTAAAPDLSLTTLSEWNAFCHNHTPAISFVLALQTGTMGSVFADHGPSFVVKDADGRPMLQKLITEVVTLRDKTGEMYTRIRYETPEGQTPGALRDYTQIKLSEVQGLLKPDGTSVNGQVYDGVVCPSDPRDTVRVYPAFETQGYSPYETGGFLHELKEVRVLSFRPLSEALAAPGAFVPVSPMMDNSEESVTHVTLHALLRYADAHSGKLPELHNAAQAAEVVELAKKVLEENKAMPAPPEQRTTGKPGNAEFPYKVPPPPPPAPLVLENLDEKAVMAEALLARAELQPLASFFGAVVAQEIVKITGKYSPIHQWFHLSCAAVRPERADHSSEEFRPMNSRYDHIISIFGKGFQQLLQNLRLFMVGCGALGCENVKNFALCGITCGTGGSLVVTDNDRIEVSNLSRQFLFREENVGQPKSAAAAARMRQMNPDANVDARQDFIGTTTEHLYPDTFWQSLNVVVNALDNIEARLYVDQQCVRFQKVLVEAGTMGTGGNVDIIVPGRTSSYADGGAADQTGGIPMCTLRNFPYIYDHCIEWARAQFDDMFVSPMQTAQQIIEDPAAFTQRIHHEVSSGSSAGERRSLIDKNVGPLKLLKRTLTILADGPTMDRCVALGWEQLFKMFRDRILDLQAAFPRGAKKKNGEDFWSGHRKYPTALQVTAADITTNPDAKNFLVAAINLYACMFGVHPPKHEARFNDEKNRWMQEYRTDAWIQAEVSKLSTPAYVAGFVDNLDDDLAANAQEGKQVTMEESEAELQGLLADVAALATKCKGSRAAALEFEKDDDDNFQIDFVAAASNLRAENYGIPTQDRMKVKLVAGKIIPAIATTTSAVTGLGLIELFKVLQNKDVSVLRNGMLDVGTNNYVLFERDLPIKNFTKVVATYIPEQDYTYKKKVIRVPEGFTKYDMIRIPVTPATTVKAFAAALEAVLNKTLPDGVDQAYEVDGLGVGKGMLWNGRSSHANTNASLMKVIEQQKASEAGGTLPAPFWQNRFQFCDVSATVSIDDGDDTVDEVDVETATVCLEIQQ
The experiment is described as follows: Leishmania donovani Ubiquitin Activating Enzyme (LdE1). Format: functional. Particulars: 30 µM.

Experiment [3] addresses AMP-activated protein kinase, AMPK (Homo sapiens) (UniProt P54646+O43741+P54619+Q9UGJ0+Q9Y478+Q13131+Q9UGI9). The experiment is described as follows: AMP-dependent Kinase enzyme assay. An in vitro enzyme assay that detects ADP turnover that is directly proportional to AMPK activity. This uses naive AMPK that is activated during the assay with MK-8722. Format: functional. Particulars: 30 µM.

For experiment [4], the target named is Sialic acid-binding Ig-like lectin 9 (Homo sapiens) (UniProt Q9Y336). The experiment is described as follows: Hs-Siglec9 ALPHAscreen SOP 20170721. Particulars: 10 µM.
Sequence of Sialic acid-binding Ig-like lectin 9 (Homo sapiens) (Q9Y336 whole entry): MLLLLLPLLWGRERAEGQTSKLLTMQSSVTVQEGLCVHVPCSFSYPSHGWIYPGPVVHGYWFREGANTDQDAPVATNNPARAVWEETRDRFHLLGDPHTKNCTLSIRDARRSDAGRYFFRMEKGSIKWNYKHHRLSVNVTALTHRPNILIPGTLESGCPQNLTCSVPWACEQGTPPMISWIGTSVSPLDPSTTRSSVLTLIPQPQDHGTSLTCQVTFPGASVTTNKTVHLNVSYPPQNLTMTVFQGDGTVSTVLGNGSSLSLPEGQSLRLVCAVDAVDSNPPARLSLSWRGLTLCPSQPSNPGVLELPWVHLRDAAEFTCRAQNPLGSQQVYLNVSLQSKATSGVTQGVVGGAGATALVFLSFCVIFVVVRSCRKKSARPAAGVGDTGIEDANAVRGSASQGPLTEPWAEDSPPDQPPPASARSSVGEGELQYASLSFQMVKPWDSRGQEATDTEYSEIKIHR
The next experiment concerns Trypanosoma cruzi. The experiment is described as follows: Trypanosoma cruzi phosphomannomutase and mannose-1-phosphate guanylyltransferase assay. The class given is functional. Particulars: 10 µM.
Experiment [5] concerns the target T2, Arginase-2, mitochondrial (Homo sapiens) (UniProt P78540).
T2 sequence (whole entry): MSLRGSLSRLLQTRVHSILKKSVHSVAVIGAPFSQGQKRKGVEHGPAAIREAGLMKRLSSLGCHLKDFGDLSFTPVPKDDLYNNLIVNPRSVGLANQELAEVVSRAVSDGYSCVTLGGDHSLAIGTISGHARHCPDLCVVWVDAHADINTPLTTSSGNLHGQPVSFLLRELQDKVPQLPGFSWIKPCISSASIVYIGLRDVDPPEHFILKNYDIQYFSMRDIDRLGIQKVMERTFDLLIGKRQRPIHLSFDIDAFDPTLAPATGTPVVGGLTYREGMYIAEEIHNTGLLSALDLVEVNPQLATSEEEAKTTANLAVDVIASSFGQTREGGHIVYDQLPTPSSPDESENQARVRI
The experiment is described as follows: in vitro enzyme assay to detect the production of urea directly proportional to the activity of Arginase II. Also: in the data most compounds retested in dose-response had high values. The class given is functional. The following applies: 33.3 µM.

The target of experiment [6] is T3, Proteasome subunit beta (Trypanosoma cruzi) (UniProt O96673).
T3 sequence (whole entry): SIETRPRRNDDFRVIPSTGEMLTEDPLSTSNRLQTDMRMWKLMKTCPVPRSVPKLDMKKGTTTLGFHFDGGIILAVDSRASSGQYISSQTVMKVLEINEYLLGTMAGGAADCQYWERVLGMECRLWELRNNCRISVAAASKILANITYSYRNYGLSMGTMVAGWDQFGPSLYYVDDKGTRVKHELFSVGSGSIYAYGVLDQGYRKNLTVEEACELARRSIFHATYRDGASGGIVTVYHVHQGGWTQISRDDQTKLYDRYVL
The experiment is described as follows: Trypanosoma cruzi proteasome chymotrypsin-like activity (TcProtChymo) assay. Also: in the data most compounds retested in dose-response had high values. The class given is functional. Particulars: 9.37 µM.

The next experiment is filed under the species Homo sapiens. The experiment is described as follows: To identify inhibition of the IFN signalling (Jak-Stat) pathway via expression of an eGFP reporter gene under the control of an IFN-stimulated response element (ISRE) containing MxA promoter. Format: functional. Particulars: 30 µM. In general terms: Reporter assays use an easily measured gene product as a stand-in for the process of interest.

Experiment [7] has as its target T4, Tyrosyl-tRNA synthetase, putative (Trypanosoma cruzi (strain CL Brener)) (UniProt Q4DSP6).
T4 sequence (whole entry): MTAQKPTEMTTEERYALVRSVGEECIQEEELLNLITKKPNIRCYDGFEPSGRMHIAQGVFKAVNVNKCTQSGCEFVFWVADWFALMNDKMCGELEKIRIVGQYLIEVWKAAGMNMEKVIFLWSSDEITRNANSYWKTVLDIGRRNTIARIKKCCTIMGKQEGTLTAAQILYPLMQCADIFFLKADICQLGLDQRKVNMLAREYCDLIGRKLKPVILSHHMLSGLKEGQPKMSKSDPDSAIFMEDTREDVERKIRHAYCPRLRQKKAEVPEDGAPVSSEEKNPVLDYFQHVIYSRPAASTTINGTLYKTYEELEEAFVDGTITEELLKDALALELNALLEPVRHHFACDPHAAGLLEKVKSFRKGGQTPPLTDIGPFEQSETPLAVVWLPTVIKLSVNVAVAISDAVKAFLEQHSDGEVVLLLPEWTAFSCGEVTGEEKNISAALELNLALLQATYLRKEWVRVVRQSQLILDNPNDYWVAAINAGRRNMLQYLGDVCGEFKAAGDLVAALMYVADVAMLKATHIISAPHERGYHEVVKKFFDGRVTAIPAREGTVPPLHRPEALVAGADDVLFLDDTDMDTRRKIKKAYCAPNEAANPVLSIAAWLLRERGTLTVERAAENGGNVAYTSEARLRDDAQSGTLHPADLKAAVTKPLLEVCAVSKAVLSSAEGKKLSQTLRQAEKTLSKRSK
The experiment is described as follows: Trypanosoma cruzi tyrosyl tRNA synthetase (TcYRS) _High Tyrosine SOP. Also: in the data most compounds retested in dose-response had high values. The class given is functional. Particulars: 30 µM.

The target of experiment [8] is T4, Tyrosyl-tRNA synthetase, putative (Trypanosoma cruzi (strain CL Brener)). The experiment is described as follows: Trypanosoma cruzi tyrosyl tRNA synthetase (TcYRS) SOP. Format: functional. The following applies: 30 µM.
The target in experiment [9] is Chromo domain-containing protein 1 (Saccharomyces cerevisiae (strain ATCC 204508 / S288c) (Baker's yeast)) (UniProt P32657). The experiment is described as follows: ScCHD-1 Enzyme Inhibition Assay. Also: in the data most compounds retested in dose-response had high values. The class given is functional. Particulars: 30 µM.
Sequence of Chromo domain-containing protein 1 (Saccharomyces cerevisiae (strain ATCC 204508 / S288c) (Baker's yeast)) (P32657 whole entry, the tested form may be a part): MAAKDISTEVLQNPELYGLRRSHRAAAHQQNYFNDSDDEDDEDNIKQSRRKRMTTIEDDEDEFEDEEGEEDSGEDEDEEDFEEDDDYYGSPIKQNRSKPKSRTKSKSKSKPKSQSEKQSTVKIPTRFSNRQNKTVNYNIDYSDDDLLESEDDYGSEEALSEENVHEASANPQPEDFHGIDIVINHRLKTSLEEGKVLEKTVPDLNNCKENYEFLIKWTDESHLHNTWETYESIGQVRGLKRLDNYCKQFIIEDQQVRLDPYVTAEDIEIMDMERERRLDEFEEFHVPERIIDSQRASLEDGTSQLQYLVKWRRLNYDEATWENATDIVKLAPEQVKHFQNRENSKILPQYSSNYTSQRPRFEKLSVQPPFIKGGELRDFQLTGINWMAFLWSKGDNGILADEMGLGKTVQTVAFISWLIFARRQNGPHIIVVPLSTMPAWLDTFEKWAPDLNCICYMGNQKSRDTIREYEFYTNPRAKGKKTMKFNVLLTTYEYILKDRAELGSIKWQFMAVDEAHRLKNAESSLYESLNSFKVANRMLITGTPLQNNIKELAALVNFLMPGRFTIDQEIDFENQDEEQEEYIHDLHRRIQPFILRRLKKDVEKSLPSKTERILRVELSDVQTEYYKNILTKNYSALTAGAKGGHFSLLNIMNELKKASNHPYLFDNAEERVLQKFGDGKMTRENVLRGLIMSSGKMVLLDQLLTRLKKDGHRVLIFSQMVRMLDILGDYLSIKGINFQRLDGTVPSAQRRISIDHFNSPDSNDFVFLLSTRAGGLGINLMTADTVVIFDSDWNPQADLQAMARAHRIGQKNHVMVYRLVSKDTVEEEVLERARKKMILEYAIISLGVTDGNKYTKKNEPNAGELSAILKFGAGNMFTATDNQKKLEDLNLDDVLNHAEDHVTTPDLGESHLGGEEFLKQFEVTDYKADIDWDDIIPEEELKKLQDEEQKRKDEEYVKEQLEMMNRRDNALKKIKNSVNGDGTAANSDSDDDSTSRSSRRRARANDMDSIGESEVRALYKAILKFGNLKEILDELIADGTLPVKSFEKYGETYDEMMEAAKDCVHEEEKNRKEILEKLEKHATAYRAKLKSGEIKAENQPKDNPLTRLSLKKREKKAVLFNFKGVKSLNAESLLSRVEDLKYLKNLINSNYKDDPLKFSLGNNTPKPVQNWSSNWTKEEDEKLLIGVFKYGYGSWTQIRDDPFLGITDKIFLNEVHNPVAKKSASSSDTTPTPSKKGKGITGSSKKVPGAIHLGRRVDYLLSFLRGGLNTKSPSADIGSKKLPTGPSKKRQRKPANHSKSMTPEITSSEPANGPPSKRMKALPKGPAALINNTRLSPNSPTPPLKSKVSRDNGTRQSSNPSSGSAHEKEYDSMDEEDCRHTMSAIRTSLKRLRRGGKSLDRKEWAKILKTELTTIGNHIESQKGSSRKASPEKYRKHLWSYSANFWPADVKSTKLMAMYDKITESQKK

For some of these results: Potency and affinity values are given separately.

Sequence of Protein translocase subunit SecA (Escherichia coli (strain K12)) (P10408 whole entry): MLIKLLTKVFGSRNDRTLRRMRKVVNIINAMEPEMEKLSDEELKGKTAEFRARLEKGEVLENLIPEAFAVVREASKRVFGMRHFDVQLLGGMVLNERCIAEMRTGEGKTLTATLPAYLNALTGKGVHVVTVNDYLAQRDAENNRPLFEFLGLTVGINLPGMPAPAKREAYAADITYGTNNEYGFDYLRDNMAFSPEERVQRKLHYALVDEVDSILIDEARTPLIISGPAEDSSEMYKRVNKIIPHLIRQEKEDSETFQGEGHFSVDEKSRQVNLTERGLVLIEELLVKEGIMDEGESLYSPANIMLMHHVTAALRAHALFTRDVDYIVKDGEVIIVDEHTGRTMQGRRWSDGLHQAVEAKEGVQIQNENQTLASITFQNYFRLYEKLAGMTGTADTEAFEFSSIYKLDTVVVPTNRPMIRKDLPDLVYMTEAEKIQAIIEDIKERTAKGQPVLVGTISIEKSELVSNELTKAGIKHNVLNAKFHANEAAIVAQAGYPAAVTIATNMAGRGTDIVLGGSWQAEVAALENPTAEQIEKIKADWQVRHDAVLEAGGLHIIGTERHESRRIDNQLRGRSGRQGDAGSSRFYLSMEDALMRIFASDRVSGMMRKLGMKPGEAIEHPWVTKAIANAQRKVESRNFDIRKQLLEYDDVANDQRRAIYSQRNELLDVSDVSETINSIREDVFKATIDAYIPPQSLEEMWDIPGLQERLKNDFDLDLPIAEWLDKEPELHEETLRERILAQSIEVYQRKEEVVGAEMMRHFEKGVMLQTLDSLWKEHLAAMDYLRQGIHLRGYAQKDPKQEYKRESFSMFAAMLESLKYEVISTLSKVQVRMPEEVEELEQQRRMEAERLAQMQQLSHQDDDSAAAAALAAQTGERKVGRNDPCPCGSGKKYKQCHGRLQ

Regarding `Cc1csc(N2CCCN(C(=O)C3(C#N)CCCCC3)CC2)n1`, the Percent Effect is -0.0182% in [1]; -2.63% in [2]; 4.54% in [3]; -2.41% in experiment [4]; -0.188% with Trypanosoma cruzi; 0.766% in experiment [5]. Further, the Percent Effect in experiment [6] was -3.34%; in the experiment listed under Homo sapiens, -13.6%; in experiment [7], 0.49%; in experiment [8], -2.44%; in [9], 10.4%.
As for `CC(C)(C)c1nc(CN2CCCC2Cn2cccn2)no1` (stereo unspecified), the Percent Effect in [1] is -1.54%; in [2] it was 26%; in experiment [3] it was -0.88%; in experiment [4] it was -2.85%; in the experiment with Trypanosoma cruzi, 2.81%; in experiment [5] it was 6.41%. In addition, the Percent Effect was 17.7% in experiment [6]; 18.5% in the experiment listed under Homo sapiens; 12.6% in experiment [7]; 26.8% in experiment [8]; -9.21% in experiment [9].
On to `Cn1cc(CN2CC[C@@H]3[C@@H](CCC(=O)N3CCc3c[nH]cn3)C2)cn1`, for which the Percent Effect in experiment [1] is -4.59%; in experiment [2], 5.48%; in [3], -4.95%; in experiment [4], 7.16%; in the experiment on Trypanosoma cruzi, 7.14%; in [5] it was -4.79%. Also, the Percent Effect in [6] is 5.05%; in the experiment filed under Homo sapiens, -5.47%; in experiment [7], 1.04%; in experiment [8], 6.17%; in experiment [9], -0.897%.
Consider `COc1ccc2nnc(CCCC(=O)NCCC3=CCCCC3)n2n1`, for which the Percent Effect in [1] was -0.326%; in experiment [2] it was 12%; in experiment [3], -1.46%; in experiment [4], -0.0396%; in the experiment with Trypanosoma cruzi, 4.71%; in experiment [5] it was -7.57%. In addition, the Percent Effect was 12.2% in experiment [6]; 23.4% in the experiment listed under Homo sapiens; 7.41% in experiment [7]; 17.9% in experiment [8]; -9.92% in [9].
`O=C(CCc1nccs1)N1CCC(N2CCNC2=O)CC1`: the Percent Effect was -3.04% in experiment [1]; 13.7% in experiment [2]; -3.05% in experiment [3]; -5.29% in experiment [4]; -3.33% with Trypanosoma cruzi; 1.82% in [5]. Further, the Percent Effect in [6] is 12.6%; in the experiment filed under Homo sapiens it was 12.7%; in [7] it was 5.38%; in experiment [8], 12.5%; in experiment [9] it was -3.97%.
As for `O=C(c1ccccn1)N1CCCC(c2nccn2Cc2ccncc2)C1` (stereo unspecified), the Percent Effect in experiment [1] is -1.27%; in experiment [2], 2.74%; in experiment [3], -0.242%; in [4], 0.902%; in the experiment with Trypanosoma cruzi it was 2.94%; in experiment [5], 0.909%. Moreover, the Percent Effect in experiment [6] was 19.7%; in the experiment filed under Homo sapiens, 3.55%; in [7], 10.8%; in experiment [8] it was 10%; in experiment [9], -14%.
For `CN(C)CCn1c(=O)oc2ccc(NC(=O)c3cc(Cl)c[nH]3)cc21`, the Percent Effect is -3.23% in experiment [1]; 2.67% in experiment [2]; 0.098% in [3]; 6.1% in [4]; -3.41% with Trypanosoma cruzi; 4.17% in [5]. The Percent Effect in [6] was 13.6%; in the experiment listed under Homo sapiens, 10.7%; in experiment [7] it was 19.1%; in experiment [8], 21%; in [9], -7.97%.
For `COCCN1CC[C@@H]2OC[C@H](C(=O)NCc3cccs3)C[C@@H]2C1`, the Percent Effect in experiment [1] is 0.484%; in experiment [2] it was 13.5%; in experiment [3], 0.443%; in experiment [4] it was -15.8%; in the experiment on Trypanosoma cruzi, -3.23%; in [5], 1.59%. In addition, the Percent Effect in experiment [6] is 8.3%; in the experiment filed under Homo sapiens, -0.0889%; in [7], -2.16%; in [8], 5.13%; in experiment [9] it was -5%.
Regarding `CC(=O)N1CCC(C(=O)NCCN2CCC(C)CC2)CC1`, the Percent Effect in experiment [1] was -1.98%; in [2], 9.72%; in [3], 11.4%; in experiment [4], -1.43%; in the experiment with Trypanosoma cruzi it was -3.6%; in experiment [5] it was 4.86%. The Percent Effect in experiment [6] was 18.1%; in the experiment filed under Homo sapiens, -2.5%; in [7], 4.21%; in experiment [8], 5.13%; in experiment [9], -3.45%.
As for `CS(=O)(=O)NCc1n[nH]c2c1CCN(C(=O)c1ccsc1)C2`, the Percent Effect in [1] was -4.91%; in experiment [2] it was 0%; in experiment [3] it was 2.22%; in experiment [4], -3.92%; with Trypanosoma cruzi, -3.48%; in [5], -59.7%. Also, the Percent Effect was 10.9% in [6]; 5.55% in the experiment filed under Homo sapiens; -2.08% in [7]; 0% in experiment [8]; -5% in [9].
Consider `CCOc1ccc(Cl)c(C(=O)N2CCN(c3cnccn3)CC2)n1`, for which the Percent Effect was -4.82% in experiment [1]; 23.4% in experiment [2]; -2.68% in [3]; 6.96% in [4]; 8.43% in the experiment on Trypanosoma cruzi; 1.42% in experiment [5]. Also, the Percent Effect in experiment [6] is 15.5%; in the experiment listed under Homo sapiens, 17.5%; in experiment [7] it was 10.7%; in [8], 24.4%; in [9] it was -12.4%.

For the origin of these results see ChEMBL document CHEMBL3988442, “University of Dundee, Small-Polar-MMV Screening Library” (2021).
